# Test results reported in PubChem BioAssay.
# Unmarked numbers belong to inactive results. Activity calls are given as the source filed them.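 The calls were made as follows: active = normalized viability below 100% at a tested concentration; inactive = the rest.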
# Assay: ovarian cancer cell viability with rucaparib, profiling panel, oncology-focused library, rucaparib conditional (AID 1508598)
# Conditions: patient-derived ovarian cancer cells, CellTiter-Glo viability, 144 h, active compounds read low
# [1] = at 5 µM, OCI-P5x cells, with rucaparib 20 µM, 100% = cells with rucaparib alone
# [2] = at 5 µM, OCI-P5x cells, without rucaparib
# [3] = at 0.000305 µM, OCI-C5x cells, with rucaparib 10 µM, 100% = cells with rucaparib alone
# [4] = at 0.000305 µM, OCI-C5x cells, without rucaparib
# [5] = at 0.000305 µM, OCI-P5x cells, with rucaparib 20 µM, 100% = cells with rucaparib alone
# [6] = at 0.000305 µM, OCI-P5x cells, without rucaparib
# [7] = at 0.00122 µM, OCI-C5x cells, with rucaparib 10 µM, 100% = cells with rucaparib alone
# [8] = at 0.00122 µM, OCI-C5x cells, without rucaparib
# [9] = at 0.00122 µM, OCI-P5x cells, with rucaparib 20 µM, 100% = cells with rucaparib alone
# [10] = at 0.00122 µM, OCI-P5x cells, without rucaparib
# [11] = at 0.00488 µM, OCI-C5x cells, with rucaparib 10 µM, 100% = cells with rucaparib alone
# [12] = at 0.00488 µM, OCI-C5x cells, without rucaparib
# [13] = at 0.00488 µM, OCI-P5x cells, with rucaparib 20 µM, 100% = cells with rucaparib alone
# [14] = at 0.00488 µM, OCI-P5x cells, without rucaparib
# [15] = at 0.0195 µM, OCI-C5x cells, with rucaparib 10 µM, 100% = cells with rucaparib alone
# [16] = at 0.0195 µM, OCI-C5x cells, without rucaparib
# [17] = at 0.0195 µM, OCI-P5x cells, with rucaparib 20 µM, 100% = cells with rucaparib alone
# [18] = at 0.0195 µM, OCI-P5x cells, without rucaparib
# [19] = at 0.0781 µM, OCI-C5x cells, with rucaparib 10 µM, 100% = cells with rucaparib alone
# [20] = at 0.0781 µM, OCI-C5x cells, without rucaparib
# [21] = at 0.0781 µM, OCI-P5x cells, with rucaparib 20 µM, 100% = cells with rucaparib alone
# [22] = at 0.0781 µM, OCI-P5x cells, without rucaparib
# [23] = at 0.313 µM, OCI-C5x cells, with rucaparib 10 µM, 100% = cells with rucaparib alone
# [24] = at 0.313 µM, OCI-C5x cells, without rucaparib
# [25] = at 0.313 µM, OCI-P5x cells, with rucaparib 20 µM, 100% = cells with rucaparib alone
# [26] = at 0.313 µM, OCI-P5x cells, without rucaparib
# [27] = at 1.25 µM, OCI-C5x cells, with rucaparib 10 µM, 100% = cells with rucaparib alone
# [28] = at 1.25 µM, OCI-C5x cells, without rucaparib
# [29] = at 1.25 µM, OCI-P5x cells, with rucaparib 20 µM, 100% = cells with rucaparib alone
# [30] = at 1.25 µM, OCI-P5x cells, without rucaparib
# [31] = at 5 µM, OCI-C5x cells, with rucaparib 10 µM, 100% = cells with rucaparib alone
# [32] = at 5 µM, OCI-C5x cells, without rucaparib
smiles,measurement,setting,value
CC1(C)C=C(CN2C/C(=C/c3ccc(F)cc3)C(=O)/C(=C/c3ccc(F)cc3)C2)C(C)(C)N1O,viability,[1],55.9% (active)
same,viability,[2],97.4% (active)
CO[C@H]1C[C@H]2CC[C@@H](C)[C@@](O)(O2)C(=O)C(=O)N2CCCC[C@H]2C(=O)O[C@H]([C@H](C)C[C@@H]2CC[C@H](OC(=O)C(C)(CO)CO)[C@H](OC)C2)CC(=O)[C@H](C)/C=C(\C)[C@@H](O)[C@@H](OC)C(=O)[C@H](C)C[C@H](C)/C=C/C=C/C=C/1C,viability,[3],93.5% (active)
same,viability,[4],93.2% (active)
same,viability,[5],85% (active)
same,viability,[6],85% (active)
same,viability,[7],97% (active)
same,viability,[8],95.7% (active)
same,viability,[9],77.3% (active)
same,viability,[10],69.5% (active)
same,viability,[11],88.7% (active)
same,viability,[12],91.6% (active)
same,viability,[13],71.8% (active)
same,viability,[14],56.9% (active)
same,viability,[15],93.2% (active)
same,viability,[16],88.2% (active)
same,viability,[17],71% (active)
same,viability,[18],58.4% (active)
same,viability,[19],93.3% (active)
same,viability,[20],84.7% (active)
same,viability,[21],70.8% (active)
same,viability,[22],56.6% (active)
same,viability,[23],96.4% (active)
same,viability,[24],87.6% (active)
same,viability,[25],71.6% (active)
same,viability,[26],57.7% (active)
same,viability,[27],100%
same,viability,[28],95.8% (active)
same,viability,[29],77% (active)
same,viability,[30],55.6% (active)
same,viability,[31],93.4% (active)
same,viability,[32],88% (active)
same,viability,[1],59.8% (active)
same,viability,[2],54.1% (active)
COC1=C2C[C@H](C)C[C@@H](OC)[C@H](O)[C@H](C)/C=C(\C)[C@H](OC(N)=O)[C@@H](OC)/C=C/C=C(\C)C(=O)NC(=CC1=O)C2=O,viability,[3],97.2% (active)
same,viability,[4],99.7% (active)
same,viability,[5],108%
same,viability,[6],102%
same,viability,[7],107%
same,viability,[8],106%
same,viability,[9],93.1% (active)
same,viability,[10],103%
same,viability,[11],114%
same,viability,[12],109%
same,viability,[13],14.8% (active)
same,viability,[14],14.2% (active)
same,viability,[15],29.6% (active)
same,viability,[16],12.1% (active)
same,viability,[17],5.75% (active)
same,viability,[18],4.97% (active)
same,viability,[19],16.4% (active)
same,viability,[20],9.53% (active)
same,viability,[21],5.79% (active)
same,viability,[22],4.23% (active)
same,viability,[23],11.1% (active)
same,viability,[24],7.02% (active)
same,viability,[25],5.27% (active)
same,viability,[26],4.3% (active)
same,viability,[27],9.96% (active)
same,viability,[28],7.13% (active)
same,viability,[29],5.24% (active)
same,viability,[30],3.95% (active)
same,viability,[31],6.19% (active)
same,viability,[32],5.94% (active)
same,viability,[1],4.11% (active)
same,viability,[2],3.72% (active)
COc1ccc(C2=N[C@@H](c3ccc(Cl)cc3)[C@H](c3ccc(Cl)cc3)N2C(=O)N2CCNC(=O)C2)c(OC(C)C)c1,viability,[3],118%
same,viability,[4],104%
same,viability,[5],90.9% (active)
same,viability,[6],90.5% (active)
same,viability,[7],117%
same,viability,[8],104%
same,viability,[9],94.2% (active)
same,viability,[10],89.4% (active)
same,viability,[11],122%
same,viability,[12],106%
same,viability,[13],97.7% (active)
same,viability,[14],95.5% (active)
same,viability,[15],106%
same,viability,[16],100%
same,viability,[17],96.2% (active)
same,viability,[18],95.8% (active)
same,viability,[19],113%
same,viability,[20],99.5% (active)
same,viability,[21],100%
same,viability,[22],96.7% (active)
same,viability,[23],97.4% (active)
same,viability,[24],101%
same,viability,[25],104%
same,viability,[26],99.4% (active)
same,viability,[27],93.7% (active)
same,viability,[28],100%
same,viability,[29],97.7% (active)
same,viability,[30],101%
same,viability,[31],84.5% (active)
same,viability,[32],95.4% (active)
same,viability,[1],89.7% (active)
same,viability,[2],91.3% (active)
